Hit rate of the full screen: of about 48,000 compounds, about 13,000 (27%) showed an effect of 50% or more. This is one part of the list.
Each compound was assayed on Wolbachia pipientis (assay: Anti-Wolbachia Cell-Based Screen). Conditions: 5 µM.
Assay type: functional
Parameters: scale not given: in the data most compounds retested in dose-response had high values

Row | SMILES | Percent Effect [%]
1 | Cc1c[nH]c(CN(C)C(=O)c2ccc(CSc3nnc[nH]3)o2)n1 | -3.87
2 | N#Cc1cccc(S(=O)(=O)NC(=O)COC2CCCC2)c1 | 4.791
3 | CC(C)(C)c1coc([C@@H]2COCCN2Cc2ncc[nH]2)n1 | -0.9304
4 | COc1cccc(NC(=O)NC(C)(C)c2noc(C)n2)c1 | -4.672
5 | CC(C)COC(=O)N1CCN(C(=O)c2ccc3nccn3c2)CC1 | -2.651
6 | c1ccc(O[C@H]2COCCN(CC3CC3)C2)cc1 | -13.37
7 | COc1cccc2c1CCCCN2C(=O)c1oc(C)nc1C | -10.05
8 | C[S+]([O-])c1nncn1CC(=O)c1ccc2c(c1)CCO2 (stereo not given) | -1.094
9 | CCn1ccnc1C1CCN(Cc2cccc(Cl)c2)CC1 | 9.663
10 | Cn1c(C(=O)N2CCC(C(N)=O)C2)c(Cl)c2ccccc21 (stereo not given) | 50.27
11 | Cc1ccc(CN2Cc3nccn3CC(Cn3cncn3)C2)s1.O=C(O)C(F)(F)F (stereo not given) | 96.42
12 | Cc1ncc(C(=O)N2C[C@H]3CC[C@@H]2CN(S(=O)(=O)N(C)C)C3)c(C)n1 | 4.102
13 | Cc1cccnc1NC(=O)C1CCCN1Cc1ccccc1 (stereo not given) | 28.43
14 | CCS(=O)(=O)c1ncc(CN(C)Cc2ccccn2)n1CCOC | -6.84
15 | Cc1cc(C)n(CC2CCCCN2C(=O)c2cnn(C)c2)n1 (stereo not given) | -4.108
16 | Fc1cccc(-c2nc(CN3CCn4c(nnc4C4CC4)C3)co2)c1 | 2.763
17 | Clc1ccc(-n2cc(CNC3CCc4ncnn4C3)cn2)cc1 (stereo not given) | -12.36
18 | CN(Cc1ccccn1)C(C(=O)O)c1ccc2c(c1)OCO2 (stereo not given) | 99.57
19 | c1cc2c(cc1C[C@@H]1CC[C@H](CN3CCCOCC3)O1)OCO2 | 5.044
20 | CN(Cc1cccs1)C(=O)c1ccc(=O)n(C)c1 | 1.128
21 | O=C(C1=CCCC1)N1CCC[C@]2(C[C@@H](Oc3ncccc3F)CO2)C1.O=C(O)C(F)(F)F | -5.101
22 | CCCNC(=O)CSc1nnc2[nH]c(=O)c3c(n12)CCCC3 | 1.807
23 | NC(=O)c1nc2c(s1)CCN(C(=O)Nc1ccccc1)CC2 | 118.3
24 | Cc1[nH]ncc1C(C)NCc1cccnc1 (stereo not given) | -9.734
25 | c1cc(-c2cnc(NC3CC3)nc2[C@@H]2CCCO2)ccn1 | 175.9
26 | CCc1nc(CN2CCCC(NCc3ncc(C(C)(C)C)o3)C2)no1 (stereo not given) | 9.361
27 | Cc1cc(N(C)Cc2noc(C)n2)n2nc(C)c(C)c2n1 | 14.08

Row | SMILES | Percent Effect [%]
28 | CC(=O)N1CCCC(c2nc(-c3ccccc3)c[nH]2)C1 (stereo not given) | -5.299
29 | Cc1nc(CN2C(=O)CC[C@@H]3[C@H]2CCN3C(=O)C2CCOCC2)cs1 | -12.01
30 | O=C(NS(=O)(=O)c1ccc2c(c1)CCC2)C1COCCO1 (stereo not given) | -6.627
31 | O=C(O)c1cc(-c2ccoc2)cc(S(=O)(=O)N2CCSCC2)c1 | 11.83
32 | CNC(=O)COC(=O)c1cccc(-n2ccc(C(F)(F)F)n2)c1 | -11.26
33 | CNS(=O)(=O)CCN1CC(c2ccccc2)(c2ccccc2)CCC1=O | 8.028
34 | Cc1ccc(CNC(C)(C)c2noc(C(C)(C)C)n2)o1 | 107.5
35 | O=c1[nH]c(=O)n(CC(O)c2ccccc2Cl)cc1Cl (stereo not given) | -2.887
36 | CCc1ccc(CN(CC)Cc2ccc(S(=O)(=O)NC)cc2)cc1 | -10.93
37 | O=C(O)C(F)(F)F.O=C([C@H]1C[C@H]2OCC[C@H]2N(Cc2ccoc2)C1)N1CCCO1 | 7.487
38 | CCCN(C)CC1CCN(c2ncc(Br)cn2)C1 (stereo not given) | -2.862
39 | COC(=O)c1ccoc1CN(C)CC(=O)NC1CC1 | 113.9
40 | O=C(CCCn1cncn1)N1CCC2(CC1)[C@H](O)C[C@@H]2OCCO | -4.804
41 | N#CCCn1cnc2c(Br)cc(Br)cc2c1=O | 26.83
42 | OC1(CN2CCCCC2)CCN(Cc2c[nH]c(CC3CCCC3)n2)C1 (stereo not given) | 5.378
43 | OC1(CN2CCCCC2)CCN(c2nccc(C(F)(F)F)n2)C1 (stereo not given) | 108.3
44 | COCCN1CCC(CN(CC2CCCO2)C(=O)CCC(F)(F)F)CC1 (stereo not given) | 140.7
45 | Cc1cccc(CN2C[C@@H]3CN(C(=O)c4cnccn4)C[C@@H]3C2=O)c1 | -5.846
46 | CN(Cc1ccc(F)cc1)[C@@H]1CN(C(=O)c2cccs2)C[C@H]1O | 3.837
47 | CCN1CCOC(CNCc2ccccc2OCc2ccccn2)C1 (stereo not given) | 9.704
48 | O=C(CN1CCCC1Cn1cncn1)NCCc1c(F)cccc1F (stereo not given) | -7.499
49 | O=C(Cn1cnc2cc3c(cc21)OCCCO3)NCCc1ccccc1 | 66.67
50 | COc1ccc(-c2noc(Cn3cnc(C)c3)n2)c(OC)c1OC | 10.58
51 | Cc1ccc(N2CC3(COCCN(Cc4nccs4)C3)OCC2=O)s1.O=C(O)C(F)(F)F (stereo not given) | -2.22
52 | CS(=O)(=O)N1CCCN(C(=O)c2ccc(Cn3ccccc3=O)o2)CC1 | 2.265
53 | Cc1ccc(CN2CC(C(=O)NC(C)C)C3(CCOCC3)C2)s1.O=C(O)C(F)(F)F (stereo not given) | 1.411
54 | CCCc1nnc(N(C)CC2CCN(CC(C)C)C2)o1 (stereo not given) | 22.96

Row | SMILES | Percent Effect [%]
55 | CCNc1cc2c(nn1)CCN(C(=O)c1cccc3c1OCCO3)C2 | 1.992
56 | O=C(NCc1ccc(C(=O)O)o1)c1ccc(F)cc1 | 8.231
57 | Cc1ncccc1CNCC1COC2(CCCCC2)O1 (stereo not given) | -0.2961
58 | CC(C)c1nc(C2CCCN(C(=O)CCCn3cccn3)C2)no1 (stereo not given) | 95.04
59 | CC(C)CS(=O)(=O)N1C[C@H]2C[C@H](C(=O)N3CCOCC3)[C@@H](C1)O2 | 113.5
60 | Cc1ncc(CNC(=O)CCc2cccs2)c(C2CCCN2C)n1 (stereo not given) | 135.8
61 | CC(C)NC(=O)CC1COC2(CCN(Cc3ccsc3)CC2)C1.O=C(O)C(F)(F)F (stereo not given) | 89.57
62 | c1coc(-c2noc(CN3CC(n4cccn4)C3)n2)c1 | -9.344
63 | Cc1ncc(CNC(=O)CCc2ccccc2F)c(C2CCCN2C)n1 (stereo not given) | 94.99
64 | Cc1ncsc1CNC(=O)N1CCN(Cc2ccccc2)C[C@H]1C | 1.865
65 | Cc1nccn1C1CCCN(C(=O)c2ccc(N(C)C)nc2)C1 (stereo not given) | -2.779
66 | CC(C)(C)OC(=O)N1CCN(C(=O)c2sccc2C2CC2)CC1 | -2.417
67 | CCc1ccc(C(C)NC(=O)c2ccc(CS(C)(=O)=O)o2)cc1 (stereo not given) | -17.56
68 | COc1ccc2nc(CNC(=O)c3cc(C(C)C)no3)[nH]c2c1 | -7.08
69 | COc1ccc(NC(C)C(=O)N2CCN(c3ncccn3)CC2)cn1 (stereo not given) | -16.98
70 | CCc1nnc(CN2CCCN(C(=O)c3ccccn3)CC2)o1 | -2.51
71 | c1ccc2c(c1)CN(c1ncnc3sc4c(c13)CCNC4)CCO2 | -13.02
72 | CC1CN(C)CCN1C(=O)c1cccn1Cc1cccs1 (stereo not given) | -1.596
73 | CCNc1cc2c(nn1)CCN(C(=O)c1cccc3c1OCO3)C2 | 107.3
74 | Cl.Nc1ncc(-c2csc(NC(=O)C[C@H]3COCCN3)n2)cn1 | 103.3
75 | CCN(CC1CCOC1)C(=O)CSCC(=O)Nc1ccc(C)cc1 (stereo not given) | 4.187
76 | CC(=O)c1ccc(S(=O)(=O)N2CCCC2CN2CCCC2)cc1 (stereo not given) | -61.12
77 | CC(C)c1cccc(-n2cc(O)c(C(=O)O)n2)c1 | 39.26
78 | O=C(NCCOc1ccc2c(c1)CCC2)N1CCS(=O)(=O)CC1 | 35.32
79 | COc1c(C2CCCN2C(=O)c2ccnc(C)n2)c(C)nn1C (stereo not given) | 135.1
80 | CCc1nc(C)c([C@H]2CN(C)C[C@@H]2C(=O)Nc2ccc(OC)nc2)[nH]1 | 6.695
81 | COc1c(CNC2CCCN(c3ncccn3)C2)c(C(C)C)nn1C (stereo not given) | 105

Row | SMILES | Percent Effect [%]
82 | Cc1cnc(CN2CCCC(c3cc(C(N)=O)[nH]n3)C2)o1 (stereo not given) | 1.908
83 | Cc1noc(C)c1CN1CCN(Cc2nccn2C)C(C)C1 (stereo not given) | -9.694
84 | CC1CCN(CC(O)CNc2ccc(Cl)cn2)CC1 (stereo not given) | 15.58
85 | CCC(CNC(=O)Cc1c(C)noc1C)N1CCCC1 (stereo not given) | 6.109
86 | Cc1c(CS(C)(=O)=O)cccc1NCCCC1CCCC1 | -1.975
87 | Cc1ccc(-c2cc(CNC(=O)N3CCC(CO)CC3)on2)cc1 | 6.064
88 | CN(Cc1nnc(-c2ccco2)o1)C1CCCN(c2cccnn2)C1 (stereo not given) | 5.287
89 | COc1ncccc1C(Cc1ccsc1)NC(=O)Cn1cccnc1=O (stereo not given) | 115.2
90 | COCC(C)N(Cc1ccccc1OC)C(=O)c1cc(C)[nH]c(=O)c1 (stereo not given) | -10.95
91 | CC1CCN(CCCNC(=O)C2CCCCC2)CC1 | 13.42
92 | Cc1noc(C2CCC3(CCN(C(=O)c4c(C)noc4C)CC3)O2)n1 (stereo not given) | -1.941
93 | O=C(NCc1nnc2n1CCC2)N(Cc1ccc(F)cc1)C1CC1 | -6.428
94 | CCN1CCN(C2CCN(Cc3ncc(C(C)(C)C)o3)CC2)C1=O | -2.934
95 | Cc1cccc(CN2CCC3(CCCN(C(=O)NC(C)C)C3)C2=O)n1.O=C(O)C(F)(F)F (stereo not given) | -6.059
96 | CNc1cc(C)nc(C2CCN(CCO)CC2)n1 | 109.8
97 | CCNC(=O)N1CCC(OC)c2ccccc2N(CC(=O)NC)C(=O)C1 (stereo not given) | 67.66
98 | CSc1ccc(C)c(C(=O)N2CCCC(n3cncn3)C2)c1 (stereo not given) | 94.98
99 | CCc1cc(N2CCCC(c3noc(CC)n3)C2)ncn1 (stereo not given) | -9.129
100 | CN(C)C(=O)CN1CCC2(CC1)CC(=O)c1c(ccc3ccccc13)O2 | 104.8
101 | CC(C)n1cccc1C(=O)N1CC[C@@H](NC(=O)c2ccccn2)[C@H](O)C1 | 9.129
102 | Cc1ccc(CN2CC[C@H]3OCC[C@@H](C(=O)NCC4CC4)[C@@H]3C2)s1.O=C(O)C(F)(F)F | -8.513
103 | CSCC(C)(O)CNC(=O)c1cc(F)ccc1Br (stereo not given) | -2.784
104 | CN(CCc1ccccn1)C(=O)c1cccs1.Cl | 100.7
105 | CCCc1nc(C)c(C(=O)Nc2cccc(C)n2)s1 | 125.8

Reference: ChEMBL document CHEMBL3988442, “University of Dundee, Small-Polar-MMV Screening Library” (2021)
